# Inconclusive results are not listed. Calls of active or inactive are those of the source. Calls come from the whole dose curve; as a rule, active = well fitted cell-killing curve with a large enough effect in the repeat runs; inconclusive = weak or mixed curves, or effect the other way; inactive = flat fitted curve, though single readings scatter.
# Experiment: qHTS assay to identify small molecule antagonists of the retinoid acid receptor (RAR) signaling pathway - cell viability counter screen (AID 1159551); note: nearly all actives have a fitted effect of over 35% in size
# Settings: C3RL4 cells viability, ATP luminescence (CellTiter-Glo), 6 h; series mostly up to 92.4 µM; activity change, negative = cytotoxicity: at the top concentration
# Description: U.S. Tox21 Program National Center for Advancing Translational Sciences [NCATS] NIH Chemical Genomics Center [NCGC] U.S. Environmental Protection Agency [EPA] National Institutes of Environmental Health Sciences [NIEHS] National Toxicology Program [NTP] U.S. Food and Drug Administration [FDA] Tox21 Assay Overview: All-trans Retinoic acid (atRA) is the potent natural metabolite of retinol and plays an important role in normal embryonic development and maintenance of cellular phenotype in adult animals. atRA is the activating ligand for the retinoic acid receptors (RARs) which form heterodimers with retinoid X receptors (RXRs) on the retinoic acid response element (RARE). Through activation of the RAR/RXRs nuclear receptors, atRA regulates the transcription of a large number of protein-coding genes and regulatory RNAs. Intracellular levels of atRA are controlled by the retinol signaling pathway (RSP) that regulates the biosynthesis and catabolism of atRA to maintain physiological levels. Chemicals that interfere with the RSP can cause abnormal intracellular levels of atRA and therefore are potential developmental toxicants. To assess compounds for the potential adverse effect on embryonic development through interfering with retinol signaling, a cell-based RARE luciferase reporter gene assay was used. C3RL4 cell line (OARSA/CFSAN/FDA, Laurel, MD) was used to screen Tox21 10K compound library for identifying inhibitors of the RSP. Also cytotoxicity was assessed by determining the viability of cells based on the quantitation of ATP.
# Tox21 Assay Protocol Summary: C3RL4 cells were seeded at 1,000/well in 4 uL of assay medium into white solid 1,536-well tissue culture plates (Greiner Bio-One North America Inc. Monroe, NC) using a Multidrop Combi (Thermo Scientific, Waltham, MA) dispenser. After incubation at 37 C and 5% CO2 for an overnight, 23 nL of compounds dissolved in DMSO, positive control or DMSO only were transferred by a Pintool station (Kalypsys, San Diego, CA). One ul of 1 uM (final concentration) of Retinol was added right after the compound addition by using a Flying Reagent Dispenser (FRD) (Aurora Discovery, San Diego, CA). After 6 hr incubation at 37 C and 5% CO2, 5 uL of CellTiter-Glo reagent (Promega Corporation, Madison, WI) was added to each assay plate using an FRD. Luminescence was quantified on a ViewLux plate reader (PerkinElmer, Waltham, MA) after 30 min incubation at room temperature.
# % is set by controls: 0 for no effect and ±100 for the full control effect; potency is the fitted concentration of half-maximal effect.
Structure (SMILES),"activity change, negative = cytotoxicity",Potency
CC(C)CC(C)(c1ccc(O)cc1)c1ccc(O)cc1,-1.65% (inactive),
BrCBr,3.24% (inactive),
O=[N+]([O-])c1cc([N+](=O)[O-])c2ccccc2c1,-0.972% (inactive),
CC(C)C1CCC(Cc2ccc(Cl)cc2)C1(O)Cn1cncn1 (stereo not given),,60.5 µM (active)
CC(C)(O)c1cnn2c(-c3ccc(F)c(-c4c(F)cccc4C#N)c3)cnc2n1,4.21% (inactive),
CC(C)CCCCCCCOP(=O)(Oc1ccccc1)Oc1ccccc1,-1.02% (inactive),
Nc1c(Oc2ccccc2)cc(O)c2c1C(=O)c1ccccc1C2=O,-10.4% [at 42.5 µM] (inactive),
CN(C)C1CSSSC1,-0.456% (inactive),
CCc1cc(C)cc(CC)c1-c1c(OC(=O)C(C)(C)C)n2n(c1=O)CCOCC2,-2.46% (inactive),
N#CC(Cl)Cl,1.25% (inactive),
COP(=O)(OC)SCn1c(=O)oc2cc(Cl)cnc21,2.88% (inactive),
CCCN(CC)CC1COC2(CCC(C(C)(C)C)CC2)O1 (stereo not given),0.743% (inactive),
CC(C)CBr,-0.588% (inactive),
CCOP(=S)(OCC)SCS(=O)(=O)C(C)(C)C,-3.86% (inactive),
CC(=O)OC1(c2ccccc2)CCN(CCc2ccccc2)CC1,-8.14% (inactive),
CCCCCCCCCCCCCC[P+](CCCCCC)(CCCCCC)CCCCCC (tested in a mixture with another compound),,27.3 µM (active)
Oc1ccc(C2(c3ccc(O)cc3)CCCCC2)cc1,-4.83% (inactive),
C[C@@H]1CC[C@@]2(OC1)O[C@H]1[C@@H](O)[C@H]3[C@@H]4CC[C@H]5C[C@@H](O[C@@H]6O[C@H](CO)[C@H](O[C@@H]7O[C@H](CO)[C@@H](O)[C@H](O[C@@H]8OC[C@@H](O)[C@H](O)[C@H]8O)[C@H]7O[C@@H]7O[C@H](CO)[C@@H](O)[C@H](O[C@@H]8O[C@H](CO)[C@@H](O)[C@H](O)[C@H]8O)[C@H]7O)[C@H](O)[C@H]6O)[C@H](O)C[C@]5(C)[C@H]4CC[C@]3(C)[C@H]1[C@@H]2C,,25.8 µM (active)
CC(O)C#N (stereo not given),1.47% (inactive),
O=C(Nc1ccc2[nH]ccc2c1)c1cc2cc(F)ccc2n1Cc1cccc(F)c1,0.116% (inactive),

Structure (SMILES),"activity change, negative = cytotoxicity",Potency
N#CCCSCCC#N,4.62% (inactive),
CCN(CC)c1c([N+](=O)[O-])cc(C(F)(F)F)c(N)c1[N+](=O)[O-],-10.1% (inactive),
C[C@]12CC[C@H](O)C[C@H]1CC[C@@H]1[C@@H]2C[C@@H](O)[C@]2(C)[C@@H](C3=CC(=O)OC3)CC[C@]12O,-0.0214% (inactive),
Nc1ccccc1C(=O)Oc1ccc2ccccc2c1,-0.767% (inactive),
O=c1oc2ccccc2c(O)c1Cc1c(O)c2ccccc2oc1=O,-0.266% [at 42.5 µM] (inactive),
BrCC(Br)c1ccccc1 (stereo not given),1.39% (inactive),
c1ccc(OCC2CO2)cc1 (stereo not given),1.14% (inactive),
Oc1c(Cl)c(Cl)cc(Cl)c1Cl,-0.529% (inactive),
O=[N+]([O-])c1cc(Cl)ccc1Cl,1.58% (inactive),
O=c1[nH]c2ccccc2n1CCCN1CCC(n2c(=O)[nH]c3cc(Cl)ccc32)CC1,1.4% [at 42.5 µM] (inactive),
ClC(Cl)=C(Cl)Cl,-0.001% (inactive),
CC(C)[C@H](C(=O)O[C@H](C#N)c1cccc(Oc2ccccc2)c1)c1ccc(Cl)cc1,-6.12% (inactive),
N#CNC#N,3.35% (inactive),
Cc1ccc(C(=O)Cl)cc1,-2.29% (inactive),
CC1(C)CC/C(=C/c2ccc(Cl)cc2)C1(O)Cn1cncn1 (stereo not given),-0.626% (inactive),
O=C(O)C1C2CCC(O2)C1C(=O)O (stereo not given),,inactive
N#C/C=C/c1ccccc1,0.816% (inactive),
Oc1c(Br)c(Br)c(Br)c(Br)c1Br,-6.71% (inactive),
CCCCCCCCCC[N+](C)(C)CCCCCCCCCC,,61.1 µM (active)
CC(C)OS(C)(=O)=O,2.16% (inactive),

# From PubChem BioAssay (Tox21)
